The supplement of paper PMC6555819

What was measured:
Test in all cases: PBM binding z-score (relative to random genomic background probes); higher = stronger binding; sequences stand for … in GC…GCGATTGACAGCGTAGAATGAAGG
[1] = test system: FXR:RXRa (NR concentration 270 nM, RXRa partner concentration 90 nM)
Summary of the method: (§1)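 Binding z-scores were set against random background probes. The data came from custom Agilent 4×180K protein-binding microarrays carrying double-stranded probes with 34-nt variable regions, incubated 1 h with ligand-free nuclear receptor dimers. Partner-specific antibodies detected binding, and scanned fluorescence was regression-normalized.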

[2] = test system: LXRa:RXRa (NR concentration 270 nM, RXRa partner concentration 90 nM)
Summary of the method: as §1

[3] = test system: LXRa homodimer (NR concentration 270 nM)
Summary of the method: as §1

[4] = test system: LXRb:RXRa (NR concentration 270 nM, RXRa partner concentration 90 nM)
Summary of the method: as §1

[5] = test system: LXRb homodimer (NR concentration 270 nM)
Summary of the method: as §1

[6] = test system: PPARa:RXRa (NR concentration 270 nM, RXRa partner concentration 90 nM)
Summary of the method: as §1

[7] = test system: PPARg:RXRa (NR concentration 180 nM, RXRa partner concentration 90 nM)
Summary of the method: as §1

[8] = test system: PPARg:RXRa 270nM:90nM, anti-RXR (NR concentration 270 nM, RXRa partner concentration 90 nM)
Summary of the method: as §1

[9] = test system: PPARg:RXRa 30nM:10nM, anti-RXR (NR concentration 30 nM, RXRa partner concentration 10 nM)
Summary of the method: as §1

[10] = test system: PPARg:RXRa 90nM:30nM, anti-RXR (NR concentration 90 nM, RXRa partner concentration 30 nM)
Summary of the method: as §1

[11] = test system: PPARg:RXRa DBDmut IVT, anti-RXR (DBD mutation: RXRa K156A/R161A, NR concentration 270 nM, RXRa partner concentration 90 nM)
Summary of the method: as §1

[12] = test system: PPARg:RXRa IVT, anti-PPARg (NR concentration 270 nM, RXRa partner concentration 90 nM)
Summary of the method: as §1

[13] = test system: PPARg DBDmut:RXRa IVT, anti-PPARg (DBD mutation: PPARg1 K132A/R137A, NR concentration 270 nM, RXRa partner concentration 90 nM)
Summary of the method: as §1

[14] = test system: PPARg DBDmut IVT, anti-PPARg (DBD mutation: PPARg1 K132A/R137A, NR concentration 270 nM)
Summary of the method: as §1

[15] = test system: PPARg homodimer (NR concentration 180 nM)
Summary of the method: as §1

[16] = test system: PXR:RXRa (NR concentration 270 nM, RXRa partner concentration 90 nM)
Summary of the method: as §1

[17] = test system: PXR homodimer (NR concentration 270 nM)
Summary of the method: as §1

[18] = test system: RARa:RXR (NR concentration 270 nM, RXRa partner concentration 90 nM)
Summary of the method: as §1

[19] = test system: RARa homodimer (NR concentration 270 nM)
Summary of the method: as §1

Row | Sequence | PBM binding z-score [1] | PBM binding z-score [2] | PBM binding z-score [3] | PBM binding z-score [4] | PBM binding z-score [5] | PBM binding z-score [6] | PBM binding z-score [7] | PBM binding z-score [8] | PBM binding z-score [9] | PBM binding z-score [10] | PBM binding z-score [11] | PBM binding z-score [12] | PBM binding z-score [13] | PBM binding z-score [14] | PBM binding z-score [15] | PBM binding z-score [16] | PBM binding z-score [17] | PBM binding z-score [18] | PBM binding z-score [19]
1 | CAACCTAGGTCACGAAAGGTCAAAGTCGAATGAC | 7.63 | 8.28 | 8.29 | 7.81 | 2.82 | 6.92 | 7.93 | 7.32 | 4.53 | 6.39 | 5.05 | 6.58 | 1.6 | 1.91 | 4.46 | 7.28 | 2.49 | 6.93 | 1.71
2 | AGTCATAGTTCACTAGGTAACGTAAGATTCAGCT | 0.829 | 1.51 | 0.415 | 1.11 | 0.233 | 3.01 | 3.89 | 3.82 | 1.59 | 2.88 | 1.88 | 3.43 | 1.06 | 0.768 | 1.27 | 1.17 | 0.241 | 1.21 | 0.337
3 | CCTACTGGGCCAAAAATGTCATTGATGCCGATAA | -0.451 | -0.771 | -0.332 | -0.343 | -0.655 | 0.13 | 0.537 | 0.911 | -0.0652 | 0.391 | 2.92 | 2.47 | -0.355 | -0.43 | -0.472 | -0.383 | -0.24 | -0.612 | 0.0407
4 | ATATGTAGCTTAAGGGTCATTCAGGTTGGTTCGC | 3.83 | 3.86 | 1.83 | 3.79 | 0.863 | 4.2 | 3.93 | 5.35 | 3.44 | 5.39 | 0.343 | 2.21 | 1.55 | 0.663 | 2.61 | 4.83 | 1.67 | 4.2 | 0.894
5 | AATACAGGGACATCGTAGGCCAGAGTACGCACAG | -0.0851 | -0.29 | 0.107 | -0.465 | 0.118 | -0.329 | 1.07 | -0.124 | 0.0369 | 0.0571 | -0.376 | 0.372 | 0.226 | 0.0255 | -0.207 | -0.16 | 0.0295 | -0.225 | 0.123
6 | TTACCAAGGTGAAAGGTCGTTGAGGCACGCCTTG | 3.79 | 3.61 | 0.199 | 2.74 | -0.545 | 5.53 | 9.39 | 8.28 | 7.31 | 9.21 | 2.94 | 5.16 | 0.87 | 2.27 | 2.82 | 3.98 | 0.614 | 6.03 | 0.265
7 | CGTCAAAGTTCAAGGTTACGTAACAGAAAGCAGC | 6.96 | 5.9 | 2.46 | 4.07 | 1.18 | 5.3 | 4.97 | 5.43 | 2.35 | 4.26 | 0.998 | 2.75 | 1.55 | 1.22 | 2.53 | 4.66 | 2.48 | 4.11 | 1.38
8 | CGAACTAGGACATCCAGGACAGTGAATACATTGA | 0.00191 | -0.483 | 0.0183 | -0.213 | -0.407 | 0.451 | 1.35 | 0.774 | 0.322 | 0.462 | 5.1 | 4.07 | 0.493 | 0.652 | 0.302 | -0.363 | 0.206 | 0.00684 | 0.136
9 | CGTCGGAGGACAACAGGAGGTCAGAGCTGCCAGA | 1.46 | 2.29 | 2.3 | 1.48 | -0.649 | 1.98 | 0.434 | 0.482 | -0.532 | 0.226 | 0.202 | 0.616 | -1.5 | -1.4 | 2.42 | 2.5 | 0.93 | 2.58 | 0.114
10 | ACAGACAGGTGAGTGAAGGTCACTCAGCTGGACG | 2.41 | 2.98 | 0.517 | 1.82 | -0.302 | 2.61 | 1.51 | 1.98 | 0.232 | 1.46 | 0.842 | 2.27 | 0.253 | 0.153 | 1.49 | 3.66 | 0.106 | 2.82 | 0.0123
11 | CGAACTAGGTCAGAACAGTACAGTGAAGGATGAT | 1.08 | 0.839 | 0.06 | 0.623 | -0.447 | 2.86 | 5.05 | 4.39 | 1.99 | 3.68 | 7.19 | 7.31 | 2.36 | 3.58 | 1.14 | 0.921 | 0.234 | 0.873 | 0.291
12 | CGTCGGAGGACAGAAGGTCAGAGCTGTCCGCTTT | 1.32 | 1.68 | 0.0253 | 1.19 | -1.11 | 1.85 | -0.101 | 1.07 | -0.708 | 0.0661 | 0.0146 | 0.25 | -1.84 | -2.14 | 1.33 | 1.48 | -0.228 | 1.84 | 0.257
13 | ACTAGTTGCTCAGCTGAGGTCACACACAATTCGG | 2.75 | 2.94 | 1.75 | 3.4 | 0.214 | 3.4 | 1.17 | 1.69 | 0.448 | 1.24 | 0.944 | 1.76 | 0.496 | 1.18 | 1.91 | 4.3 | 1.44 | 4.26 | 0.561
14 | TTACGAAGGTGAAAGGTCGTTGATGCACGCCTTG | 3.43 | 3.33 | 0.283 | 2.75 | -0.598 | 5.25 | 8.12 | 7.35 | 6.74 | 8.17 | 2.05 | 4.53 | 0.416 | 0.212 | 1.39 | 3.77 | 0.289 | 5.13 | 0.203
15 | GCTGCTAGGTCAGGTTGGTCAACTAACGGGTACG | 1.14 | 0.685 | -0.134 | 0.695 | -0.424 | 1.46 | 0.577 | 0.833 | -0.708 | 0.0771 | 3.05 | 2.52 | -0.717 | -0.77 | 0.891 | 0.217 | -0.382 | 0.842 | -0.0438
